Screening results from PubChem BioAssay.
An excerpt weighted towards active compounds, which were near 2.3% of everything screened.
ZTA DNA inh – counter-screen for EBNA-1 inhibitors: inhibitors of Epstein-Barr virus ZTA. inhibition, % at 11 µM. 320,000 tested, 0.15% active. ZTA-DNA binding, fluorescence polarization. P03206; in the data active = inhibition above about 33%
Target sequence (P03206 whole entry, looked up): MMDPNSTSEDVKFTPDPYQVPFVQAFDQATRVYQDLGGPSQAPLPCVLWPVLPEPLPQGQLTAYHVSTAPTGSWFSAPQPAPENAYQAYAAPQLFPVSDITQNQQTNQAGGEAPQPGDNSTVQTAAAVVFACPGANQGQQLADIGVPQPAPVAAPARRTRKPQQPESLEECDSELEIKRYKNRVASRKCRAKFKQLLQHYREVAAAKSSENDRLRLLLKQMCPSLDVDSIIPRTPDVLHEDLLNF
PP5 inh – inhibitors of human protein phosphatase 5 (PP5); P53041; purified PP5c, OMFP substrate fluorescence; inhibition, % at 6.7 µM; 320,000 tested, 0.18% active; AID 1987;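 active = inhibition above the campaign's mean inhibition across all tested compounds plus 3 SD, cut at about 9.5% in these data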
EBNA-1 inh – blocks EBNA-1 binding to DNA. AID 1950. 300,000 tested, 0.34% active. EBNA-1 DNA binding, fluorescence polarization. inhibition, % at 14.8 µM; in the data active = inhibition above about 28%
MsrA inh – bovine MsrA inhibition | purified bovine MsrA, absorbance read-out | inhibition, % at 15.5 µM | 360,000 tested, 0.75% active | AID 651718
bovine MsrA act – activates bovine MsrA enzyme; purified bovine MsrA, absorbance read-out; activation, % at 10.6 µM; AID 602163; 360,000 tested, 0.3% active; in the data active = activation above about 7.5%
PP1 inh – counter-screen for PP5 inhibitors: inhibitors of human PP1-alpha. inhibition, % at 6.7 µM. purified PP1alpha, OMFP fluorescence. 320,000 tested, 0.9% active. P62136;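 active = inhibition above the mean inhibition of all tested compounds plus 3 SD, computed separately for each screening campaign, cut at about 15% in these data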
Target sequence (P62136 whole entry, looked up): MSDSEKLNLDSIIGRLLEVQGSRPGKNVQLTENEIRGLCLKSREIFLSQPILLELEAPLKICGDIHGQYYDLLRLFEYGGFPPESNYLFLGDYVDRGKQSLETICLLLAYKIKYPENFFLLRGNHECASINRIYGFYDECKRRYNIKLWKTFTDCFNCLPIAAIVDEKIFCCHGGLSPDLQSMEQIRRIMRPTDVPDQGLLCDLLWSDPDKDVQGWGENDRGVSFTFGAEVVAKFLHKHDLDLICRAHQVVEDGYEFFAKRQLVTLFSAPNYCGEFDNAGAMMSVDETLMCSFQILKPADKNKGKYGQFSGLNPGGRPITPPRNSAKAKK
MsrA inh confirm – bovine MsrA inhibition, confirmed; 2,300 tested, 41% active; inhibition, % at 15.5 µM; purified bovine MsrA, absorbance read-out; shares compounds with MsrA inh;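 note: coupled to thioredoxin reductase with NADPH and selenocystamine and DMSO as substrate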
Hits are given with their value; i = inactive; nt = no result shown. Cut-off read from the data, not from the text of the source, unless noted: active = inhibition above about 4.5%; inactive = the rest.

SMILES | ZTA DNA inh | PP5 inh | EBNA-1 inh | MsrA inh | bovine MsrA act | PP1 inh | MsrA inh confirm
O=[N+]([O-])c1ccccc1/C=N/n1c(-c2cccnc2)n[nH]c1=S | i | i | i | i | i | i | nt
COc1cc(C2C(C(=O)c3cccs3)=C(O)C(=O)N2c2cc(C)on2)ccc1O (configuration not stated) | i | i | i | i | i | i | nt
Cc1ccc2nc(-c3cccnc3)c(Nc3ccccc3C)n2c1 | i | i | i | i | i | i | nt
CC(=O)NC(c1ccc(Cl)cc1Cl)c1ccc2cccnc2c1O (configuration not stated) | nt | nt | nt | i | i | nt | nt
O=S(=O)(Nc1ccc(-n2cnnn2)cc1)c1ccc(Cl)s1 | nt | nt | nt | i | i | nt | nt
CCOC(=O)c1cnn2c(C(F)(F)F)cc(-c3ccccc3)nc12 | i | i | i | i | i | i | nt
O=C(N/N=C/c1ccc([N+](=O)[O-])cc1)c1ccc2nc[nH]c2c1 | i | i | i | 5.6 | i | i | 4.8
COC(=O)[C@]12C[C@H](CC(=O)N3CCCCC3)C(=O)N(CCC3=CCCCC3)C1=C[C@H](COCc1ccccc1)O[C@@H]2C | nt | nt | nt | i | nt | nt | nt
COc1ccc(OCC(=O)N/N=C(\C)c2ccc(-n3ccnc3)cc2)cc1 | i | i | i | i | i | i | nt
COc1ccc(/C=C2\SC(=O)N(CCn3cnnn3)C2=O)cc1 | i | i | i | 6.3 | i | i | i
Cc1cc(OCC(=O)Nc2cc(C(C)(C)C)on2)ccc1[N+](=O)[O-] | i | i | i | i | i | i | nt
Cn1nc(C2CC2)cc1NC(=O)C1(C)CCN1C(=O)Cc1ccc(-c2ccccc2)cc1 (configuration not stated) | nt | nt | nt | i | i | nt | nt
O=C(N/N=C/c1ccc(-c2ccccc2[N+](=O)[O-])o1)c1cccnc1 | i | i | i | 7.1 | i | i | i
CN(C)c1ccc(C=NCC2(O)CCOC(C)(C)C2)cc1 (configuration not stated) | i | i | i | 5.2 | i | i | 4.8
CC1CCN(c2nc3nonc3nc2N2CCC(C)CC2)CC1 | i | i | i | i | i | i | nt
O=c1[nH]c(/C=C/c2ccc(Br)cc2)nc2ccccc12 | i | i | i | i | i | i | nt
CCN(CC)C(=O)Cn1ncc2c1-c1ccccc1OC2 | i | i | i | i | i | i | nt
CC(=O)Nc1ccc2nc(-c3ccco3)[nH]c2c1 | i | i | i | i | i | i | nt
CCOCCCNC(=O)/C(C#N)=C/c1ccc(C)o1 | i | i | i | 7.0 | i | i | i
CCCC(=O)N/C(N)=N/c1nc(C)c2cc(C)ccc2n1 | i | i | i | i | i | i | nt
Nc1nnc(CC(=O)N/N=C/c2ccc(-c3cccc(C(=O)O)c3)o2)s1 | i | i | i | 5.2 | i | i | 4.9
CC(C)C(C(=O)NCc1ccccc1)N1CCN(CCN2CCOCC2)CC1 (configuration not stated) | nt | nt | nt | i | nt | nt | nt
Oc1ccc(/C=N/Nc2cc(N3CCOCC3)nc(N3CCOCC3)n2)cc1O | i | i | i | 4.7 | i | i | i
Cc1ccccc1NC(=S)NCCc1ccccn1 | i | i | i | i | i | i | nt
COc1cccc(CN(C)[C@H]2C[C@H]3c4[nH]c5ccccc5c4CCN3C[C@H]2[C@H](C)O)c1OC | nt | nt | nt | i | nt | nt | nt
SMILES | ZTA DNA inh | PP5 inh | EBNA-1 inh | MsrA inh | bovine MsrA act | PP1 inh | MsrA inh confirm
O=C(COc1ccccc1F)c1ccc(O)cc1O | i | i | i | 7.6 | i | i | i
Oc1cccc(/C=N/Nc2cc(N3CCOCC3)nc(N3CCOCC3)n2)c1 | i | i | i | 4.9 | i | i | 6.2
CC(=C/c1ccco1)/C=N/NC(=O)c1nnn(-c2nonc2N)c1CN(C)C | i | i | i | 7.7 | i | i | 5.4
COc1ccc(/C=C/C(=O)Nc2cc(=O)n(C)c(=O)n2C)cc1 | i | i | i | 5.0 | i | i | i
c1ccc(-c2noc(CN3CCN(c4cnccn4)CC3)n2)cc1 | i | i | i | i | i | i | nt
C[C@H](NC(=O)N1CCn2c1nc1ccccc12)C(=O)NCc1ccccc1 | i | i | i | i | i | i | nt
Cc1nn(C)c(C)c1/C=C/C(=O)c1ccc(Cl)cc1Cl | i | i | i | 6.4 | i | i | i
Oc1ccc(C=NNc2ccccn2)c(O)c1 | nt | nt | nt | 5.1 | i | nt | i
C[n+]1ccccc1/C=C/c1ccc([N+](=O)[O-])cc1 | i | i | i | 6.0 | i | i | 6.8
COc1cc(/C=N/Nc2nc3ccccc3[nH]2)ccc1O | i | i | i | 4.9 | i | i | i
Cc1cc2c(cc1C)C(=O)C(Br)=C(N)C2=O | nt | nt | nt | i | i | nt | nt
COCCN1CCN(C(=O)C2CCC(=O)N(CCc3cccc(F)c3)C2)CC1 (configuration not stated) | i | i | i | i | i | i | nt
C[n+]1ccccc1/C=C/c1ccc2ncccc2c1 | nt | nt | nt | 6.9 | i | nt | 6.9
O=C(Nc1ccc(C(=O)O)cc1)/C(=C\C=C\c1ccccc1)NC(=O)c1cccc(Br)c1 | i | i | i | 5.2 | i | i | 4.6
Cc1ccsc1/C=N/NC(=O)c1ccccn1 | i | i | i | 5.7 | i | i | i
COCc1c(C(=O)N/N=C/c2ccc(C)o2)nnn1-c1nonc1N | i | i | i | 6.6 | i | i | i
O=c1nc(N2CCOCC2)nc(N/N=C/c2ccc3c(c2)OCO3)[nH]1 | i | i | i | 5.5 | i | i | i
O=[N+]([O-])c1cc(/C=N/n2c(-c3cccnc3)n[nH]c2=S)ccc1Cl | i | i | i | 12 | i | i | 6.8
O=C(OCC(=O)N1CCN(C(=O)c2ccco2)CC1)c1cc(-c2ccc(Cl)c(Cl)c2Cl)nc2ccccc12 | i | i | i | i | i | i | nt
Cn1cnc([N+](=O)[O-])c1S(=O)(=O)Oc1ccccc1 | nt | nt | nt | 16.9 | i | nt | 12.0
Cc1nc2scc(-c3cccs3)c2c(=O)n1-n1cccc1 | i | i | i | 15 | i | i | 10
COC(=O)Cc1ccc(NC(=S)NC2CC2)cc1 | i | i | i | i | i | i | nt
O=c1[nH]c(SCc2ccccc2)nc2[nH]ncc12 | i | i | i | i | i | i | nt
COc1ccc(CNC(=O)c2ccc(=O)oc2)cc1OC | i | i | i | 9.9 | i | i | 8.7
O=C(OCC(=O)N1CCN(C(=O)COC(=O)c2ccccc2NCCO)CC1)c1ccccc1NCCO | nt | nt | nt | i | i | nt | nt
SMILES | ZTA DNA inh | PP5 inh | EBNA-1 inh | MsrA inh | bovine MsrA act | PP1 inh | MsrA inh confirm
N/C(=N\N=C\c1ccc(O)cc1)c1nonc1N | i | i | i | 6.4 | i | i | i
C(=C\c1nc2ccccc2[nH]1)/c1ccccc1 | i | i | i | 4.7 | i | i | i
COCCn1c(SCC(N)=O)nc2c(c1=O)SC(C)C2 (configuration not stated) | i | i | i | 4.7 | i | i | i
O=C1c2ccccc2C(=O)C1c1ccc(O)cc1 | i | i | i | 4.9 | i | i | i
COCCn1c(SCC(=O)Nc2ccc3c(c2)OCCO3)nc2c(c1=O)SC(C)C2 (configuration not stated) | i | i | i | 5.2 | i | i | i
c1cnn(-c2cncc(-n3cccn3)n2)c1 | i | i | i | 14 | i | i | 10
COc1cc(/C=C(/C(=O)c2cccs2)c2nc3ccccc3[nH]2)cc(OC)c1O | i | i | i | 5.5 | i | i | i
COc1ccc(/C=N/NC2=NS(=O)(=O)c3ccccc32)cc1OC | i | i | i | 4.8 | i | i | i
CN(C)c1ccc(C(=O)Nc2ccc(S(=O)(=O)NC3=NCCCCC3)cc2)cc1 | i | i | i | 5.1 | i | i | i
S=c1[nH]nc(-c2ccncc2)n1/N=C/C=C/c1ccco1 | i | i | i | 7.1 | i | i | 4.9
